Screening data as filed in PubChem.
Sampled rows, rich in hits. Any-hit rate of the full collection: about 8.9%.
M1 agonist – M1 muscarinic receptor agonism; CHO-M1 cells, Fluo-4 calcium fluorescence, agonist mode; hits give high values; B-score at 10 µM; AID 626; hit rate 3% among 64,000;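 active means fluorescence rise, raw or as B-score row- and column-corrected plate score, outside the 99.7% band of its plate's samples, either direction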
WNV protease inh – WNV NS2B-NS3 proteinase inhibition; AID 577; WNV NS2B-NS3 protease, fluorogenic substrate Ex360/Em465; hits give low values; z-score (no concentration beside the values); hit rate 0.18% among 65,000; in the data active means z-score below about -3
D1 mod – allosterically modulates the human D1 dopamine receptor; hit rate 5.9% among 58,000; P21728; B-score at 10 µM; HEK293 D1, CRE-luciferase, dopamine EC30 potentiation; actives deviate in either direction; AID 641;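 active means luminescence count or its row- and column-corrected plate score outside the 99.7% band of the plate's sample wells, on either side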
M1 antag – blocks the rat M1 muscarinic receptor response to acetylcholine. B-score at 10 µM. hit rate 3.4% among 64,000. P08482. CHO-M1 cells, Fluo-4 calcium, ACh EC80 antagonist mode; hits give low values;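 active means calcium fluorescence response, raw or row-and-column corrected B-score, differing from the plate sample mean either way at a set confidence level, mostly lower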
mHtt clearance – mutant huntingtin protein clearance. HeLa Exon1htt(103Q)mCFP, aggregate imaging; zero = plate's median compound well. inhibition, % at 1.5 µM. hit rate 0.42% among 47,000;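 active means inhibition of aggregate fluorescence above about 70%, also judged a hit by eye on the cell image, limit read from the data, passing the limit was not always enough; inconclusive means no rule stated for this call; inactive means not judged a hit on image review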;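 further: cells exposed to compound for three days before fixation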
M1 agonist conf – confirmation of rat M1 muscarinic receptor agonists; CHO-M1 cells, Fluo-4 calcium fluorescence, agonist mode; actives lie on both sides; shares compounds with M1 agonist; fluorescence change (max-min) at 10 µM; hit rate 19% among 1,700;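 active means fluorescence change differs from the solvent-only DMSO control mean at a set confidence level in both duplicate runs; inconclusive means differs from solvent-only control mean in just one of two runs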;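 further: an EC20 dose of acetylcholine follows compound addition during the same imaging run; raw fluorescence intensity difference in instrument units with no normalization to controls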
M4 ag counter – counter-screen for M1 agonists: activity at rat M4 receptor; CHO M4/Gqi5 cells, Fluo-4 calcium fluorescence, agonist mode; actives lie on both sides; AID 1741; shares compounds with M1 agonist; fluorescence change (max-min) at 10 µM; hit rate 9% among 1,700;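 active means fluorescence change differing from the plate's solvent-only control wells at 99.7% confidence in both duplicates, whether higher or lower; inconclusive means differs from solvent controls in only one of two duplicates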
Target sequence (P08485 whole entry, looked up): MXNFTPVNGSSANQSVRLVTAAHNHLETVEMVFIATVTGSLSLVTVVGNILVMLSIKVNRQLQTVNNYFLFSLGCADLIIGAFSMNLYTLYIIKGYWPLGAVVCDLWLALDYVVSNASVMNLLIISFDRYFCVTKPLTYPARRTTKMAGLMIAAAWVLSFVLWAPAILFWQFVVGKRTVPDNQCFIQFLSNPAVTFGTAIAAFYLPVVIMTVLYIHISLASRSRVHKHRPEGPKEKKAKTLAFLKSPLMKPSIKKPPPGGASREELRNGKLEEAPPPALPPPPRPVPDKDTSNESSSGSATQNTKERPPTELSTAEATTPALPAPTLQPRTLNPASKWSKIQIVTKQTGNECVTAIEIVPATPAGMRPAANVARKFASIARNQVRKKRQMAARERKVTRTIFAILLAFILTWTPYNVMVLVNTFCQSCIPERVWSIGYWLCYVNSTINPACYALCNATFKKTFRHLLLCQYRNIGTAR
* marks the source's active call; other numbers are inactive results; i = inactive; ? = inconclusive; · = no result given.

SMILES	M1 agonist	WNV protease inh	D1 mod	M1 antag	mHtt clearance	M1 agonist conf	M4 ag counter
O=C1NC(=O)C2(Cc3c(nc4ccccn4c3=O)N3CCCCCC32)C(=O)N1Cc1ccccc1 (configuration not stated)	12*	-1.2	-0.31	0.26	24	-11	-22
COc1ccccc1-n1c(O)c(C=NCc2ccc3c(c2)OCO3)c(=O)[nH]c1=O	0.12	0.52	0.92	0.33	·	·	·
CCOC(=O)C1C2c3ccccc3O[C@@]1(C)N=C1SCC(=O)N12 (some centres not stated)	-0.17	-1.2	0.48	1.1*	-7	·	·
O=C(COc1ccccc1)N1CCN(CC2CC3C=CC2C3)CC1 (configuration not stated)	0.99	0.67	0.16	-1.3	-50	·	·
CCc1nnc(NC(=O)CCc2nc(C3=CCN(C)CC3)no2)s1	·	0.11	-0.86	·	·	·	·
Cc1ccccc1OCCN=Cc1c(O)n(C)c(=O)n(C)c1=O	·	·	·	·	-16	·	·
O=C(C1CCCN(c2nnc(-n3cccc3)s2)C1)N1CCC2(CC1)OCCO2 (configuration not stated)	-0.0071	-1.1	0.16	-0.055	12	·	·
CCC(C)N1C(=O)NC(=O)C2(Cc3c(ccc4ccccc34)N(C)C2)C1=O (configuration not stated)	13*	0.39	-1.7	-2.1	2	?	?
O=C(O)C1CN2CCC1CC2 (configuration not stated)	13*	-0.11	·	-0.16	·	233*	-34
Cn1ccnc1P(=S)(c1nccn1C)c1nccn1C	-1.2	0.2	-0.25	-0.86	·	·	·
O=C1CCCC2C3CCCN4CCCC(CN12)C34 (configuration not stated)	-2.5*	-0.67	0.62	-0.23	·	-11	-45
COCC(C)OC(=O)c1c(N)n(Cc2ccco2)c2nc3ccccc3nc12 (configuration not stated)	2.1	1.7	12*	-0.17	-49	·	·
CCOC(=O)c1c(NC(=O)c2c(N)n(CCCOC)c3nc4ccccc4nc23)sc2c1CCCC2	·	·	·	·	13	·	·
O=C(CF)NC(Nc1cccc2cccnc12)C(Cl)(Cl)Cl (configuration not stated)	·	·	·	·	28	·	·
CN1CCC(O)(c2ccccc2)C(C(=O)c2ccccc2)C1 (configuration not stated)	·	-1.1	-3.8	·	·	·	·
COC(=O)C1C2c3ccccc3OC1(C)N=c1s/c(=C/c3cnn(C)c3C)c(=O)n12 (configuration not stated)	0.27	-0.21	-0.67	0.13	·	·	·
Cc1nn(C2CCOC(C)(C)C2)c2c1C(c1ccc(OC(C)C)cc1)SCC(=O)N2 (configuration not stated)	·	·	·	·	23	·	·
CCC(=NCc1ccc2c(c1)OCO2)c1c(O)n(C)c(=O)n(C)c1=O	2.9*	0.68	·	-0.61	6	12	-35
Cc1ccccc1-n1c(O)c(C=Nc2ccc3c(c2)OCO3)c(=O)[nH]c1=O	7.5*	-1.3	-0.076	0.02	·	·	·
CCOC(=O)c1c(NC(=O)C(c2ccccc2)c2ccccc2)sc2c1C1CCN2CC1	·	·	·	·	75*	·	·
CCN1CCC(O)(c2ccccc2)C(C(=O)c2ccccc2)C1 (configuration not stated)	·	·	·	·	87*	·	·
Cc1nc2c(c(C)nn2-c2ccccc2)c(C)c1CCC(=O)N1CCC2(CC1)OCCO2	-1	-1.1	3	0.096	·	·	·
CCC(=NCCN1CCCCC1)c1c(O)n(C)c(=O)n(C)c1=O	-0.35	-1	·	-0.37	54	·	·
O=C(CCCN1CCC2(CC1)C(=O)NCN2c1ccccc1)c1ccc(F)cc1	·	0.41	-6.5*	·	·	·	·
O=C(c1cccs1)C1CN2CCC1CC2 (configuration not stated)	8.4*	0.39	-0.12	-5.5*	·	32	15
SMILES	M1 agonist	WNV protease inh	D1 mod	M1 antag	mHtt clearance	M1 agonist conf	M4 ag counter
CC(=O)OC1(c2ccccc2)CCN(C)C(C)C1C (configuration not stated)	·	·	·	·	-6	·	·
CCC(=NCCOc1ccc(Cl)cc1)c1c(O)n(C)c(=O)n(C)c1=O	11*	-1.5	·	-1	-25	-9.8	?
CCCCc1ccc2[nH]cc(CCN)c2c1	0.21	0.24	-0.014	0.061	75*	·	·
O=C(C1CCN(c2nc3ccc(Br)cc3s2)CC1)N1CCC2(CC1)OCCO2	7.8*	-1	·	-5.5*	19	·	·
CCOc1ccccc1-n1c(O)c(C=Nc2ccc(N(CC)CC)cc2)c(=O)[nH]c1=O	8.7	-0.82	-1.3	-1.8	·	·	·
COc1ccccc1N1CCN(Cc2cccc(OC)c2O)CC1	-0.51	1.9	-4.2*	-1.1	10	·	·
CCOC(=O)C1CCN(/C=C2/C(=O)NC(=O)N(c3ccc(OCC)cc3)C2=O)CC1	-3.3*	-0.5	0.39	-0.13	22	-7	-23
COc1ccc2nc(NC(=O)CCc3nc(C4=CCN(C)CC4)no3)sc2c1	5.1*	0.74	-2.3	-0.23	·	-1.6	-41
O=C(c1ccc2nc3ccc(Cl)cc3c(=O)n2c1)N1CCC2(CC1)OCCO2	-0.042	0.41	2.1	0.055	·	·	·
Nc1c(C(=O)OC2CCCCC2)c2nc3ccccc3nc2n1CC1CCCO1 (configuration not stated)	4.1*	0.95	-1.5	0.2	7	-8.5	-46
COc1ccc(CC2C(=O)N(C)C(=O)N(C)C2=O)c(OC)c1	6.5*	-0.28	0.52	-3.6*	·	-3.9	-24
O=C(Nc1ccc(Cl)cc1)Nc1nccs1	·	·	·	·	-62	·	·
CCN(CC)Cc1c[nH]c2ccccc12	-1.5	-0.17	-8.4*	-0.45	-25	·	·
CN1CC=C(c2c[nH]c3ccccc23)CC1	0.75	1.8	-3.7*	0.011	·	·	·
O=C(c1cccs1)N1C2CCC1CC(O)(c1cccnc1)C2 (configuration not stated)	-0.36	-0.35	-0.8	-0.5	·	·	·
O=C1NC(=O)[C@]2(Cc3ccccc3N3CCN(c4ccccc4)CC32)C(=O)N1Cc1ccccc1 (some centres not stated)	-0.22	-4*	0.024	-0.16	5	·	·
COc1ccc2c(c1)c(C(=O)CN1CCN(C)CC1)c(C)n2Cc1ccccc1	2.6*	-1.3	-0.42	-0.47	-15	?	-71
Cc1ccc(C)c(CN2CCC(n3nnc4cc(F)ccc43)CC2)c1	0.21	1.6	-0.63	0.0013	·	·	·
CCN(CC)c1ccc(N=Cc2c(O)n(-c3ccccc3C)c(=O)[nH]c2=O)cc1	22*	-0.28	·	-0.55	2	46	17
CCCCCCOc1ccc(CN2CCN(CC)CC2)cc1	·	·	·	·	-10	·	·
O=C1NC(=O)C2(Cc3ccccc3N3CCCC32)C(=O)N1Cc1ccccc1 (configuration not stated)	0.47	-1.1	-0.047	0.31	·	·	·
Cc1cc(N2C(=O)C3CCCN3C2c2sccc2C)no1 (configuration not stated)	0.093	-0.39	-0.29	0.26	i	·	·
COC(=O)c1cc(COc2cc(C)cc3oc(=O)c4c(c23)CCC4)c(C)o1	-0.65	0.12	0.69	1.3	·	·	·
